Source: PubChem (several laboratories)
STAT1 activator: STAT1 signaling activation | NIH 3T3 STAT1-luciferase reporter, IFN-gamma, luminescence; 100% = IFN-gamma alone, no compound | activation (% of control), % at 5.5 µM | 200,000 tested, 2.6% active | AID 932;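 active = activation above the screen-wide mean activation plus 3 SD, cut at about 130% in these data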;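 also: raw ratio to IFN-gamma control signal so 100% means no change and 0% no light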
NF-kB neuron act: raises NF-kB expression in human neuronal cells; 190,000 tested, 1.6% active; fold change at 12.5 µM; NF-kB reporter expression; hits give high values; in the data active = fold change above about 3.3
APP 5'UTR act: APP 5'UTR luciferase reporter activation; SH-SY5Y APP 5'UTR luciferase reporter, luminescence; zero percent = DMSO vehicle wells; activation, % at 2 µM; 190,000 tested, 1% active; AID 1276;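 active = activation above a set limit, based on mean plus 3 SD of controls, cut at about 140% in these data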
Wee1 stabilizer: human Wee1 degradation inhibition, primary screen; reporter increase, % at 5 µM; AID 1321; P30291; 220,000 tested, 1.2% active; HeLa Luc-Wee1K328M stability, luciferase luminescence; 100% = proteasome inhibitor MG132 effect;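 active = activation above the mean of all tested compounds plus 3 SD, set per screening run, cut at about 8.8% in these data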;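 also: cells exposed to compound for 20 h before luminescence read; 0% = DMSO alone and 100% = MG132 at 30 µM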
Target sequence (P30291 whole entry K328M): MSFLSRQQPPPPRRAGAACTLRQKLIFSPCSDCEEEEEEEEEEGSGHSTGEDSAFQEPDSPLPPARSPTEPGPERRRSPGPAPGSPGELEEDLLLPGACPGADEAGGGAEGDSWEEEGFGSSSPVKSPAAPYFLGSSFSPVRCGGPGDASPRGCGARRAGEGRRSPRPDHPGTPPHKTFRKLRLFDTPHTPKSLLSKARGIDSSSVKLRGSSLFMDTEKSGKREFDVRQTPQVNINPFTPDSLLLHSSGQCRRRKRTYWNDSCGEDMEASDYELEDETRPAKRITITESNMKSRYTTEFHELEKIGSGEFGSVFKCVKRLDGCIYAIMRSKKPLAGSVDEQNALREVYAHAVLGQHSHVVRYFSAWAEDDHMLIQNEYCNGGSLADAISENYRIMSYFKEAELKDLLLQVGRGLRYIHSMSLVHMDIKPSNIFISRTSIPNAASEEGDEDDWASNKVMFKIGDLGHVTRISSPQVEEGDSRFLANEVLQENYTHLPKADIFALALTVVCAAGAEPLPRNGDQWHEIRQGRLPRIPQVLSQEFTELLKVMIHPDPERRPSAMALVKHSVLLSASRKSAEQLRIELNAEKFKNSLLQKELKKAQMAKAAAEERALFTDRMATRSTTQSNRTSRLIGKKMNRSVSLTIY
APP 5UTR inh: APP translation inhibition; SH-SY5Y APP 5'UTR-luciferase reporter, luminescence; inhibition, % at 2 µM; 190,000 tested, 0.82% active;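 active = inhibition above a set limit, derived from the sample mean plus 3 SD, cut at about 45% in these data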
Hsp70 activator: switches on Hsp70 transcription; HeLa Hsp70 promoter luciferase reporter, luminescence; scaled: vehicle 0, proteasome-inhibitor control 100%; activation, % at 10 µM; 200,000 tested, 0.04% active;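 active = activation above the mean across all tested compounds plus 3 SD, cutoff set per campaign, cut at about 5.5% in these data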;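 also: 100% = MG132 at 30 µM as the positive control and 0% = DMSO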
Wee1 stab conf: human Wee1 degradation inhibition, confirmation; shares compounds with Wee1 stabilizer; HeLa Luc-Wee1K328M degradation, luminescence; vehicle 0%, proteasome-blocked wells 100%; activation, % at 5 µM; 1,100 tested, 4% active; AID 1410; in the data active = activation above about 8.9%
The depositor's hits bear a star; . = not tested or not shown. An excerpt weighted towards active compounds, which were near 4.8% of everything screened.

SMILES	STAT1 activator	NF-kB neuron act	APP 5'UTR act	Wee1 stabilizer	APP 5UTR inh	Hsp70 activator	Wee1 stab conf
CCOC(=O)Cn1c(C(C)=O)nc2ccccc21	102.9	1.02	2.8	11.7*	-2.8	-0.2	0.1
O=C1CN(c2nc(-c3cccnc3)nc3sc4c(c23)CCCC4)CCN1	106.2	0.49	20.1	-0.8	-20.1	-0.1	.
O=C(Nc1ccccc1)C1=C[C@H](c2ccc(Br)cc2)C[C@H](OCc2ccc(CO)cc2)O1	103.7	0.85	6.1	10.9*	-6.1	-0.1	4.8
COc1ccccc1NC(=O)CS(=O)(=O)c1cccc2nsnc12	91.1	1.11	-4.1	-1.5	4.1	0.7	.
Nc1[nH]n(-c2ccccc2)c(=O)c1N=Nc1ccc2c(c1)OCO2	.	.	.	12.0*	.	.	-1.6
O=C(NCc1ccc2c(c1)OCO2)C1CCCN(S(=O)(=O)c2cccnc2)C1 (centres undefined)	100.5	0.99	10.6	0.9	-10.6	0.3	.
Cc1ccccc1-n1c(C)nc2ccccc21	98.8	1.28	-12.9	1.4	12.9	-0.2	.
COC(=O)CNC(=O)C1CCCN1C(=O)OC(C)(C)C (centres undefined)	106.7	1.07	1.9	12.6*	-1.9	-0.6	-1.1
C=CCOc1ccccc1C1NC(=O)NC(C)=C1C(=O)NCc1ccccc1 (centres undefined)	102.1	1.17	-4.6	-0.7	4.6	-0.2	.
CCN(CC)S(=O)(=O)c1ccc(N2CCCC2)c(C(=O)OCC(=O)N2CCCC2)c1	99.0	1.05	3.7	5.4	-3.7	-0.3	.
Cc1ccc(F)c(NC(=O)c2ccc(Cn3cc(Cl)cn3)cc2)c1	97.9	1.16	23.4	11.8*	-23.4	-0.2	0.8
Cc1cc(N2CCCC2)nc(N2C3CCC2CC(O)(c2ccc(F)cc2)C3)n1 (centres undefined)	90.6	0.83	-9.3	16.4*	9.3	-0.2	-3.0
O=C(c1ccc(Cl)cc1)c1cnc(-c2ccc(Cl)cc2)s1	90.3	1.09	12.3	-0.7	-12.3	-0.4	.
CCOC(=O)c1c(-c2ccccc2)oc2ccc(OC(C)=O)cc12	92.5	1.14	7.0	13.3*	-7.0	-0.2	-3.9
CCc1cc2cc(C)cc(C)c2nc1SCC(=O)Nc1cc(C)on1	98.3	1.25	19.1	11.0*	-19.1	0.0	-0.2
O=C(CN1CCN(c2ccccn2)CC1)N1CC(O)CO1 (centres undefined)	95.9	0.94	-9.3	18.2*	9.3	-0.4	0.3
O=C(CN1N=C(c2ccc(Cl)cc2)CCC1=O)NCc1cccs1	94.7	1.05	-2.9	11.7*	2.9	0.0	-1.7
COc1cccc(N=Nc2c(=O)[nH]n3c(=O)cc(C)[nH]c23)c1	101.4	1.05	-3.5	1.1	3.5	-0.2	.
CCN1CCN(C(=O)c2cc(S(=O)(=O)Nc3ccc(S(C)(=O)=O)cc3)ccc2Cl)CC1	102.4	1.09	-40.5	-1.4	40.5	-0.1	.
CC(C1CC1)N(Cc1ccccc1)C(=O)NC(=O)c1ccc(F)cc1 (centres undefined)	102.8	1.01	-7.3	34.0*	7.3	-0.1	-0.5
CCS(=O)(=O)N1Cc2ccccc2CC1C(=O)Nc1ccc(F)cc1 (centres undefined)	.	.	.	14.6*	.	.	0.4
CCOC(=O)CSc1nc2cc(C(F)(F)F)cnc2n1C	.	.	.	10.9*	.	.	1.8
O=C(O)C1SCCN1S(=O)(=O)c1ccc2ccccc2c1 (centres undefined)	96.0	1.19	0.0	0.8	0.0	-0.3	.
NC(=O)C1=C[C@H](c2csc3ccccc23)C[C@H](OCCCCO)O1	109.4	0.91	2.7	11.1*	-2.7	0.5	-0.1
NS(=O)(=O)c1ccc(NC(=O)CN2C(=O)c3ccccc3C2=O)cc1	.	.	.	19.2*	.	.	-1.9
SMILES	STAT1 activator	NF-kB neuron act	APP 5'UTR act	Wee1 stabilizer	APP 5UTR inh	Hsp70 activator	Wee1 stab conf
CC1(C)CC(=O)C2=C(C1)OC(N)=C(C#N)C2c1cc2c(cc1[N+](=O)[O-])OCO2 (centres undefined)	101.1	1.04	-1.1	11.2*	1.1	-0.3	2.3
CC(=O)NC1C(=O)N=C(SCc2ccccc2)NC1=O (centres undefined)	104.7	1.01	-5.0	0.2	5.0	-0.4	.
O=C(Nc1nc(-c2ccccn2)cs1)c1ncc(Cl)c(Cl)c1Cl	102.8	0.92	16.2	-2.3	-16.2	0.8	.
O=C(c1ccco1)N1CCN(C(=O)c2ccc(Cn3cc(Br)cn3)o2)CC1	99.1	0.98	0.0	3.5	0.0	-0.1	.
COc1ccc(CC(=O)NNC(=O)CCC(=O)Nc2cc(C)ccc2C)cc1	95.4	0.86	-7.7	-1.8	7.7	0.0	.
COc1ccc(-c2ccc(SCC(=O)Nc3cccc(C(C)=O)c3)nn2)cc1OC	101.7	1.07	43.3	11.8*	-43.3	0.3	5.4
Cc1ccc(C(=O)C[n+]2cc(Br)cc(Br)c2)cc1	.	.	.	2.9	.	.	.
Cc1c(C(=O)NCCSCc2ccccc2)cccc1[N+](=O)[O-]	94.3	1.18	-5.2	-1.9	5.2	0.0	.
O=S(=O)(c1ccc(N2CCC(c3ccc(Cl)cc3)=N2)cc1)N(CCO)CCO	106.8	1.69	6.4	11.2*	-6.4	-0.2	0.0
Cc1ccc(C)c(S(=O)(=O)Nc2nc(C)c(C(=O)Nc3ccccc3)s2)c1	97.7	1.08	-15.3	13.6*	15.3	-0.2	2.2
COc1cccc(/C=C/C(=O)c2ccc(NS(=O)(=O)c3ccc(C)cc3)cc2)c1	96.7	1.15	1.2	0.7	-1.2	-0.2	.
COC(=O)C1=C(C)NC2=C(C(=O)c3ccccc32)C1c1cccc(OC)c1 (centres undefined)	.	.	.	-0.4	.	.	.
C=CCn1c(N)c(C(=O)Nc2ccccc2)c2nc3ccccc3nc21	110.3	0.75	2.6	14.8*	17.3	0.1	6.1
COc1cccc(C2=NOC(C(=O)N3CCN(c4ccccc4)CC3)C2)c1OC (centres undefined)	102.1	0.9	5.8	31.1*	-5.8	0.1	3.1
O=C(N/N=C/c1ccc(F)cc1)c1ccccc1	128.9*	2.65	66.0	11.5*	-66.0	0.2	3.2
O=C(CCSc1nnc(-c2ccncc2)o1)Nc1ccccc1Cl	91.1	1.25	-16.2	3.7	16.2	-0.3	.
O=c1c(Cc2c(F)cccc2Cl)c(O)ccn1CC1CCCO1 (centres undefined)	110.1	0.85	14.8	12.2*	-14.8	-0.1	-1.8
Cc1ccc(C)c(NC(=O)CN2C(=O)CNC2=O)c1	102.2	1.41	0.4	-2.1	-0.4	0.4	.
Cc1ccnc(NS(=O)(=O)c2ccc(N3C(=O)c4c(Cl)c(Cl)c(Cl)c(Cl)c4C3=O)cc2)n1	100.2	1.39	12.1	3.2	-12.1	-0.3	.
COCc1cc(CN2CCCC2)c(O)c2ncccc12	92.1	0.67	-20.4	1.6	20.4	-0.5	.
Cn1c(=O)[nH]c(=O)c2c1nc(CN1CCN(c3cccc(Cl)c3)CC1)n2CCCc1ccccc1	101.8	0.69	16.7	-1.9	-16.7	0.6	.
